Laboratory results reported in ChEMBL document CHEMBL4513216, “Probing the Open Global Health Chemical Diversity Library for Multistage-Active Starting Points for Next-Generation Antimalarials” (ACS Infect Dis, 2020).
In all, about 69,000 compounds went through this assay and about 8,600 (12%) showed an effect of 50% or more. The entries come from a sample that favours strong results as a whole.

Test system: Plasmodium berghei
Experiment: Screen against P. berghei liver stage (PbLuc), transformed with Luciferase, at 10uM
Format: functional, HepG2
Settings: tested at 10 uM

| Compound | INHIBITION [%] |
| --- | --- |
| CCN1CCN(C(=O)c2ccc3c(c2)OCC(=O)N3)[C@H]2CS(=O)(=O)C[C@H]21 | 58.2 |
| CCOC(=O)Cc1cs/c(=N/C(=O)COc2cnc(C)cc2O)[nH]1 | -1.45 |
| CNCC[C@H]1CC(C)(C)Oc2ccc(OC)cc21 | 42.6 |
| CCCNC(=O)COc1cc(C)c2c(C)nn(-c3ccc(C)cc3)c2n1 | 15.4 |
| CN(C)S(=O)(=O)NCC(Cc1cccc(F)c1)N1CCNC1=O (stereo not drawn) | -15.3 |
| C=Cn1ncc(CN2CCc3nc(-c4ccncc4)nc(O)c3C2)c1C | 17.1 |
| CC(C)(CN1CCC2(CCNCC2)CC1)N1CCOCC1 | -22.1 |
| COc1cccc(CCC(=O)N2CCCC(c3nncn3C)C2)c1 (stereo not drawn) | 4.71 |
| CCC(CO)N(Cc1ccccn1)Cc1c[nH]nc1-c1ccc(F)cc1 (stereo not drawn) | 78.9 |
| Cc1cccc(CN2C[C@@H]3CN(C(=O)c4ccco4)C[C@@H]3C2=O)n1 | 23.5 |
| CCC(=O)N1CCN(C(=O)Nc2cccc(F)c2)[C@H]2CS(=O)(=O)C[C@H]21 | 61.9 |
| CC(C)C(=O)N1CCCC1C(=O)Nc1ccc(F)c(F)c1 (stereo not drawn) | 21.7 |
| CC(C)(C)NC(=O)CN1CCCN(Cc2cc(C#N)ccc2F)CC1 | -24.9 |
| CC(C)c1nnc(CCC(=O)N2CCOC(c3cnccn3)C2)o1 (stereo not drawn) | 11.8 |
| O=C(N1CCOCC1)N1CCCC(c2ncncc2-c2ccncc2)C1 (stereo not drawn) | 5.11 |
| c1cncc(CN(Cc2ccc3c(c2)OCCO3)CC2CCCO2)c1 (stereo not drawn) | -2.98 |
| CN(Cc1cc(C2CC2)on1)C(=O)C(c1cccnc1)N1CCCC1 (stereo not drawn) | 48.9 |
| CCOC(=O)C1CCCN(c2nccc(-n3nc(C)cc3C)n2)C1 (stereo not drawn) | 1.74 |
| Cc1cc(CN2CCCC2)cc(Oc2ccc3c(c2)CC(CN)O3)c1 (stereo not drawn) | 4.68 |
| CN(C)C(=O)c1ccc2ccc(N3CCN(CC4CC4)CC3)n2c1 | 38.3 |
| CCS(=O)(=O)N1CC[C@]2(C[C@@H](OCC3CC3)CO2)C1 | 15.1 |
| Cc1cccc(CN2C(=O)CCC23CCN(C(=O)c2ccco2)CC3)c1 | -7.28 |
| O=S(=O)(c1ccc(N2CCCCC2)c2nonc12)N1CCCCC1 | 30 |
| COCC(=O)N1CCC(c2n[nH]c3nccnc23)CC1 | -22.6 |
| Cc1ccc2c(c1)OC(C)CN2C(=O)CCc1cccnc1 (stereo not drawn) | 43.4 |
| C[C@H](N)C(=O)N1CCC(c2[nH]ncc2-c2ccccc2)CC1 | -15.65 |
| COCC(=O)N1CCC2(CCC2NS(=O)(=O)c2ccccc2)CC1 (stereo not drawn) | 64.5 |

| Compound | INHIBITION [%] |
| --- | --- |
| CCN1CCn2c(C)cnc2C12CCN(C(=O)c1ccc(Cl)cc1)CC2 | 31.9 |
| CN(C)c1nc2c(c(N(C)C)n1)CCN(C(=O)CN1CCC(O)CC1)C2 | 56.1 |
| O=C(Nc1cccc(CNCc2ccsc2)c1)C1CC1 | 21.8 |
| CN(C(=O)Cn1nnnc1C(C)(C)C)c1ccccc1 | 50.8 |
| Cc1cnn(CC2CN(c3ncnc4c3CCC4)CCO2)c1 (stereo not drawn) | 63 |
| Cc1nc2c(cc1C(=O)O)CCN(CC1CC1)CC2 | 74.9 |
| CCCn1c(N2CCCC2)nc2c(C)nn(C)c2c1=O | 44.05 |
| COC(=O)[C@H](CCSC)NC(=O)Cc1c(C)nn(-c2ccccc2)c1C | 5.58 |
| CN(C)c1ccc(C(=O)NCCCNc2ccc(C(F)(F)F)cn2)cc1 | 38.95 |
| O=C(O)c1ccnc(-c2ccnc(NCCc3nc4c(s3)CCC4)n2)c1 | 30.9 |
| CC(=O)N1CCN(CCNC(=O)c2nc3ccccc3c(=O)[nH]2)CC1 | -96.2 |
| Cc1cc(S(=O)(=O)N2CCCc3cc(Cl)ccc32)sc1C(=O)O | -12.5 |
| Cn1cc(C(=O)OCC(N)=O)c(-c2ccc(F)cc2F)n1 | 58.6 |
| O=C(NC1CCCC1)c1cc2c(s1)CCN2C(=O)c1ccccc1 | 55.9 |
| Cc1nc(N2CCOCC2)nc2c1CCN(Cc1cccnc1)CC2 | 4.92 |
| CN1CCC(c2cccc(Cc3ccccc3)n2)CC1 | 82.7 |
| CN1CCN(C(=O)c2cnn(-c3ccccc3Cl)c2)CC1 | 14.1 |
| Cc1nc([C@@H]2C[C@@H]3CCN(C(=O)Cc4cccs4)C[C@H]3O2)no1 | 11.6 |
| Cn1ncc2c1C(COCC1CC1)CN(S(C)(=O)=O)C2 (stereo not drawn) | 33.4 |
| CCC(=O)N1CCC2(CCN(Cc3cccc(F)c3)CC2)CC1 | -6.97 |
| CCS(=O)(=O)N1CCCC(n2nnn(-c3ccccc3)c2=O)C1 (stereo not drawn) | -8.5455 |
| COc1ccc(NC(=O)NCCCn2nc3ccccn3c2=O)cc1 | 16.8 |
| Cc1ccc(CN2CCC3(CC(C(=O)NCC4CC4)=NO3)C2)cc1C (stereo not drawn) | 31.2 |
| CCO[C@@H]1CCN(C(=O)c2ccc[nH]2)[C@@H]1Cc1cccnc1 | 36.9 |
| CSCC(=O)N1CCc2c(cnc(C)c2-c2noc(-c3cc[nH]n3)n2)C1 | 12.1 |
| c1ccc(-c2nc(CN3CCOC(Cn4cccn4)C3)co2)cc1 (stereo not drawn) | 22.3 |
